# A number with no mark means an inactive call. Calls of active or inactive are those of the source. Rule as the data show it: active = fold change mostly below about -2 (no sharp cut-off); inactive = mostly above about -1.8.
# Experiment: modulation of TERT promoter-driven luciferase – cell-based, luciferase reporter, human, primary screen (AID 1259240)
# Conditions: A2780 TERT promoter luciferase reporter, 16 h; at 20 µM, fold versus average of vehicle-only wells
SMILES,fold change,outcome
CCOc1ccc(-n2c(O)cnc2Nc2nc(C)cc(C)n2)cc1,-1.65,–
CCc1nnc(NC(=O)CSc2ncnc3ccccc23)s1,1.11,–
CCOC(=O)N1CCN(c2c(N(CC)CCN(C)C)c(=O)c2=O)CC1,-1.33,–
Cc1cc(C)cc(NC2=C(N3CCOCC3)C(=O)c3ccccc3C2=O)c1,-1.02,–
COC(=O)c1nc2n(n1)C(c1ccc(C)cc1)C1=C(CCCC1=O)N2 (centres undefined),–,inactive
Cc1csc(NC(=O)C2=CCN(S(=O)(=O)c3ccccc3)CC2)n1,1.13,–
CN(C)c1ccc(/C=c2\sc3nc(-c4ccco4)nn3c2=O)cc1,1.37,–
CCCNc1c(NC2CCN(C(=O)OCC)CC2)c(=O)c1=O,-1.23,–
CCN1C(=O)C2(/C(=C(/O)c3ccc(OC)cc3)C(=O)C(=O)N2CCOC)c2ccccc21 (centres undefined),1.29,–
CC1(C)CC(=O)c2sc(NC(=O)C(C)(C)C)nc2C1,1.32,–
CN(CC(=O)NC1CCCc2ccccc21)S(=O)(=O)c1ccc2c(c1)CCC(=O)N2 (centres undefined),1.18,–
O=C(c1ccc(CSCc2ccccc2F)o1)N1CCN(c2ccc(N3CCOCC3)nn2)CC1,1.7,–
CCN1C(=O)/C(=c2\sc3nc(-c4cccc(C)c4)nn3c2=O)c2cc(Br)ccc21,-1.02,–
CC(=O)Oc1ccc(/C=c2\sc3nc(-c4ccco4)nn3c2=O)cc1,-1.31,–
O=C(Nc1ccc(F)c(F)c1)C1CCCN1S(=O)(=O)c1cccc2nsnc12 (centres undefined),-1.3,–
COc1ccc(-c2noc(-c3ccc(Cl)cc3)n2)cc1OC,-4.04 (active),–
O=C1Nc2ccc(Br)cc2/C1=C\c1nc2ccccc2c(=O)n1-c1cccc(C(=O)O)c1,–,inactive

SMILES,fold change,outcome
O=C1Nc2ccccc2/C1=C\c1cn(CC(=O)N2CCCC2)c2ccccc12,1.66,–
CCOc1ccc(OCC)c(NC(=O)C2CCCN(S(=O)(=O)c3cnc[nH]3)C2)c1 (centres undefined),1.05,–
CNC(=O)CN1C(=O)COc2ccc(S(=O)(=O)N3CCOCC3)cc21,-1.1,–
COc1cccc(CNc2nc3ccccc3n3cnnc23)c1,1.12,–
O=C(CSc1ncnc2ccccc12)N1CCCc2ccccc21,-1.11,–
O=C(O)CCC(=O)N1CCc2cc(S(=O)(=O)N3CCc4ccccc4C3)ccc21,1.93,–
O=c1nc2s/c(=C\c3ccco3)c(=O)n2nc1Cc1ccc(Cl)cc1,-1.46,–
CCc1ccc2nc(Nc3nccc(C)n3)nc(C)c2c1,1.83,–
CCOC(=O)N1CCC(Nc2c(N3CCCC3)c(=O)c2=O)CC1,-1.12,–
CCC(C(=O)O)N1C(=O)/C(=C/c2ccc(OC)cc2)SC1=S (centres undefined),-2.97 (active),–
c1ccc2c(NCCCN3CCOCC3)c3c(nc2c1)CCCC3,-1.45,–
NC(=O)c1c(NC(=O)c2cc(-c3ccc(O)cc3)on2)sc2c1CCCC2,–,inactive
OCCn1c(-c2ccc(Br)cc2)cn2c3ccccc3nc12,-1.06,–
O=C(Cn1ncc2c3ccccc3n(Cc3ccccc3)c2c1=O)N1CCCC1,-1.21,–
Cc1ccn2cc(-c3cccc(S(=O)(=O)N4CC(C)OC(C)C4)c3)nc2c1 (centres undefined),-1.09,–
Cc1ccc2c(C)nc(NC3=NCN(CCN4CCOCC4)CN3)nc2c1,1.05,–
COc1ccc(S(=O)(=O)n2nc(-c3ccc(OC)cc3OC)cc2N)cc1,1.19,–
